Screening results from PubChem.
An excerpt weighted towards active compounds, which were near 1.5% of everything screened.
TLR4 MyD88 comp – TLR4-MyD88 interaction inhibition in cells. O00206+Q99836. HeLa CL3-4 TLR4/MyD88 BLA complementation, FRET ratio. inhibition, % at 8.4 µM. actives 0.18% (n = 200,000). AID 861; in the data active = inhibition above about 25%
TLR9-MyD88 block – TLR9-MyD88 interaction inhibition | Q9NR96+Q99836 | inhibition, % at 4.98 µM | actives 0.21% (n = 340,000) | CHO BLA complementation TLR9-MyD88, CCF4 FRET ratio;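 active = inhibition above the mean over all tested compounds plus 3 SD, cut at about 21% in these data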
Myeloid diff 2 – myeloid differentiation induction; ER-HoxA9 myeloid progenitors, lysozyme-GFP differentiation, flow cytometry; calls only at 10 µM; actives 1% (n = 360,000); AID 624256;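 active = normalized GFP-positive differentiation at or above the plate's own cutoff, the solvent-only control mean plus 3 SD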;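 note: cells exposed to compound for four days before flow analysis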
NOD2 RIPK2 PPI – blocks binding of human NOD2 to RIPK2; CHO BLA complementation NOD2-RIPK2, CCF4 ratio; inhibition, % at 4.98 µM; actives 0.38% (n = 360,000); AID 624267; in the data active = inhibition above about 21%
TLR4 MyD88 cnf – confirmation of human TLR4-MyD88 binding inhibitors. shares compounds with TLR4 MyD88 comp. HeLa CL3-4 BLA complementation, CCF4 FRET ratio. inhibition, % at 8.4 µM. actives 50% (n = 350). AID 941;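 active = mean inhibition across three repeat runs above about 25% carried over from the earlier screen, limit read from the data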
BLA inh HeLa – beta-lactamase inhibition flagged in TLR4-MyD88 counter-screen | actives 63% (n = 350) | HeLa BLA reporter, CCF4 FRET ratio | shares compounds with TLR4 MyD88 comp | inhibition, % at 8.4 µM;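 active = mean inhibition over three repeats above about 26% taken from the earlier screen, limit read from the data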;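 note: HeLa cells stably expressing beta-lactamase reporter as counterscreen for TLR4-MyD88 inhibitors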
Hits are given with their value; – = inactive; · = no result given.

SMILES	TLR4 MyD88 comp	TLR9-MyD88 block	Myeloid diff 2	NOD2 RIPK2 PPI	TLR4 MyD88 cnf	BLA inh HeLa
COc1cc(OC)c(C2C=CC(=O)CC2)c(OC)c1 (stereo not given)	·	·	–	–	·	·
CCOC(=O)c1c(NC2=NS(=O)(=O)c3ccccc32)sc2c1CCC(C)C2 (stereo not given)	51.9	–	–	–	–	–
Cc1ccc(S(=O)(=O)N2CCOC2CNC(=O)C(=O)NCc2ccccn2)cc1 (stereo not given)	·	–	–	–	·	·
O=S(=O)(NCc1ccccc1)c1ccc(Cl)cc1	–	–	–	–	·	·
CN(C)S(=O)(=O)n1cc(/C=C(\NC(=O)c2ccccc2F)C(=O)N2CCCCC2)c2ccccc21	·	–	–	–	·	·
CC1CCCCC1NC(=O)COC(=O)c1c2c(nc3ccccc13)/C(=C/c1ccco1)CC2 (stereo not given)	60.6	–	–	–	49.2	85.1
O=C(CSc1nc2scc(-c3ccco3)c2c(=O)n1-c1ccccc1)N1CCOCC1	30.4	–	–	–	–	–
O=C(NC1CCCCC1)N1CCNCC1	·	–	–	–	·	·
Nc1ccc(S(=O)(=O)c2ccc(N3CCOCC3)c(N)c2)cc1	·	–	–	–	·	·
COc1cc(/C=C(/C#N)c2nc3ccccc3[nH]2)ccc1OCC(=O)Nc1ccccc1C(C)C	76.8	–	–	–	79.6	112.9
O=C1Nc2ccccc2-n2nnnc2C1N1CCN(C(=O)C2CCCO2)CC1 (stereo not given)	·	·	–	–	·	·
Cn1nc(C(C)(C)C)cc1C(=O)N1CCCCC1c1cc(C(=O)NCc2cccnc2)no1 (stereo not given)	·	·	–	–	·	·
COc1ccc(CC(N)c2csc(NC(=O)Nc3ccccc3-c3ccccc3)n2)cc1 (stereo not given)	·	·	–	–	·	·
Cc1ccc(-c2cc(C(=O)Nc3ccccc3C)c3ccccc3n2)o1	28.0	–	–	–	–	–
Cc1onc(C(=O)Nc2ccc(OC(F)(F)F)cc2)c1[N+](=O)[O-]	·	–	–	–	·	·
COc1ccccc1N1CCN(C2C(=O)Nc3ccccc3-n3nnnc32)CC1 (stereo not given)	·	·	–	–	·	·
CCCCCCCn1c2c(c(=N)c3ccccc31)CCC2	27.8	–	·	–	30.1	34.1
CCNC(=O)C1CCCN(C(=O)Cc2cccs2)CC1 (stereo not given)	·	·	–	–	·	·
CC1=NOC(=O)/C1=C\c1ccc(-c2ccccc2Br)o1	25.9	–	–	–	–	–
Cc1ccc2nc(Cl)c(/C=N/Nc3nc(C)cc(C)n3)c(=O)n2c1	33.3	–	–	–	–	27.6
CC(C)OC(=O)/C(C#N)=C/c1ccc(-c2ccc(SC(F)F)cc2)o1	25.7	–	–	–	–	–
O=C(Nc1nc(-c2ccccc2)cs1)c1ccccc1NS(=O)(=O)c1ccc(F)cc1	26.0	–	–	–	–	–
CCCCC(=O)Nc1sc2c(c1C(=O)OCC)CCC(C=O)=C2Cl	26.1	–	–	–	38.3	45.4
CC(C)N(c1ccccc1)c1ccc(NC(=O)COC(=O)CCN2C(=O)c3cccc([N+](=O)[O-])c3C2=O)cc1	25.1	–	–	–	–	–
COc1cccc(-n2cnc3scc(-c4cccs4)c3c2=O)c1	–	–	–	–	·	·
SMILES	TLR4 MyD88 comp	TLR9-MyD88 block	Myeloid diff 2	NOD2 RIPK2 PPI	TLR4 MyD88 cnf	BLA inh HeLa
O=C(/C=C/c1ccc(N2CCC(c3ccccc3)=N2)cc1)c1ccccc1	37.5	·	·	·	–	–
COc1ccc(C(NC(=O)C2CCN(CCOc3ccc(Cl)cc3Cl)CC2)c2cccs2)cc1 (stereo not given)	·	·	–	–	·	·
CCN(c1ccccc1)S(=O)(=O)c1ccc(C(=O)Nc2cccc(NC(C)=O)c2)cc1	·	–	–	–	·	·
COc1ccc(C(=O)NC(C)CCc2ccccc2)cc1[N+](=O)[O-] (stereo not given)	·	–	·	–	·	·
O=C1CNC(=O)/C1=C\N1CCCCC1	28.9	–	–	–	–	–
COc1cc(/C=C(/C#N)c2nc3ccccc3[nH]2)ccc1OCC(=O)Nc1ccccc1C	82.6	–	–	–	80.1	106.8
Cc1ccc(C)c(N2C(=N)S/C(=C\c3ccc(-c4ccccc4C(=O)O)o3)C2=O)c1	26.1	–	–	–	–	–
Cc1cc(C)cc(C(O)c2ncc(-c3ccccc3Cl)[nH]2)c1 (stereo not given)	·	·	–	–	·	·
CC1=NN(c2ccccc2)C(=O)C1CCC#N (stereo not given)	·	·	–	–	·	·
c1cc2c(cc1C1CCCCC1)c1c3n2CCN=C3CCC1	26.8	–	–	–	–	41.5
Cn1nc(C(C)(C)C)cc1C(=O)N1CCCCC1c1cc(C(=O)Nc2ccccc2Cl)no1 (stereo not given)	·	·	–	–	·	·
CC(C)CSC1=NSC2=NC(=O)/C(=C\c3coc4ccccc4c3=O)C(=N)N12	43.2	–	–	–	–	30.6
C=CCOc1nc(-c2ccncc2)nc2ccccc12	25.5	–	–	–	–	–
O=C(CCl)c1ccc2c(c1)CCN2C(=O)C1CCCCC1	27.1	–	–	–	31.7	–
CCOC(=O)Cc1csc(NC(=O)Cc2cccs2)n1	26.2	–	–	–	–	–
O=S1(=O)C=C(Sc2nc3ccccc3s2)c2ccccc21	25.7	·	·	·	–	–
O=C(COC(=O)c1c2c(nc3ccccc13)/C(=C/c1ccco1)CC2)NC1CCCC1	45.1	–	–	–	44.5	69.1
